Laboratory results: the supplement of paper PMC6411743
± gives the standard deviation of the averaged measurements. Targets with the largest changes are over-represented here; the source holds about 6,500 in all.

Compound: Nc1ncnc2c1ncn2[C@@H]1O[C@H](COP(=O)(O)OP(=O)(O)OP(=O)(O)O)[C@@H](O)[C@H]1O [adenosine triphosphate]
Assay: NP40-soluble protein abundance relative to vehicle (solubility fold change) (ratio); higher = more soluble protein in presence of ATP
Summary of the method: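 Jurkat crude lysate prepared with a Dounce homogeniser was treated at eight concentrations spanning 0.1 to 10 mM, 10 min at room temperature then 3 min at 37 °C. Solubilisation with 0.8% NP40 and benzonase and ultracentrifugation preceded TMT labelling of the supernatant for LC-MS/MS. Fold change against the detergent-processed vehicle was determined per replicate from vsn-normalised intensities, across three independent experiments.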

Chain of UniProt P13995 (P13995 whole entry): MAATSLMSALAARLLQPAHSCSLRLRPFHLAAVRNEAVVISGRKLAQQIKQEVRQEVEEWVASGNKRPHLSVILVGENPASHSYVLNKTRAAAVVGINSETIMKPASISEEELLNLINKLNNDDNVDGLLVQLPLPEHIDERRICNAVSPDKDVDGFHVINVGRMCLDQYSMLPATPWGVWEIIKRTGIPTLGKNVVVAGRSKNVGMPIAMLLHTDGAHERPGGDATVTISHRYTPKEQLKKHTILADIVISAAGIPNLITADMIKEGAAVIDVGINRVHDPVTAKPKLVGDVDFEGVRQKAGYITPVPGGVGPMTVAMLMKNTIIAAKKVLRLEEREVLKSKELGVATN
Chain of UniProt P61201 (P61201 whole entry): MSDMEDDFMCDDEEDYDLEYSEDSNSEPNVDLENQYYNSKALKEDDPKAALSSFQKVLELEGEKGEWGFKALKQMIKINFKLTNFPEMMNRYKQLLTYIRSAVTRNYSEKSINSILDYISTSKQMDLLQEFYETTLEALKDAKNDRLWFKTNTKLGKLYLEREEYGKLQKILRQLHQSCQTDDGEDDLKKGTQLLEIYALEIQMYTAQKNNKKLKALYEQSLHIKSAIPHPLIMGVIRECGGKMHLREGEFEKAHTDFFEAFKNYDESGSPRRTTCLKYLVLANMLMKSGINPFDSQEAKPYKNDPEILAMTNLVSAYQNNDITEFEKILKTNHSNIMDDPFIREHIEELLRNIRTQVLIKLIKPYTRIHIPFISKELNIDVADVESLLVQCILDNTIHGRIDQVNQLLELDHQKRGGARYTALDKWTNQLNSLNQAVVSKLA
Chain of UniProt P35998 (P35998 whole entry): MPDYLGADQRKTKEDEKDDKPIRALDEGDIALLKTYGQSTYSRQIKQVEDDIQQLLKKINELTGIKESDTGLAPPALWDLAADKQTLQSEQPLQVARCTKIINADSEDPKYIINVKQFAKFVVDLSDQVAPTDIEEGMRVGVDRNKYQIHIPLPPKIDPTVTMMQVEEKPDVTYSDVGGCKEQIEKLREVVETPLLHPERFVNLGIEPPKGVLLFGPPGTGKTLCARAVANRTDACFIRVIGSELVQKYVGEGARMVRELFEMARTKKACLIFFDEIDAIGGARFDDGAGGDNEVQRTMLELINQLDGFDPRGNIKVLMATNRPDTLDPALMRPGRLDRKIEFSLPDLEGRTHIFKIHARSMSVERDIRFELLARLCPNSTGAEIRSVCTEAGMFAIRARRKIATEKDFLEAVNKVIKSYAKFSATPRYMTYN
Chain of UniProt P61586 (P61586 whole entry): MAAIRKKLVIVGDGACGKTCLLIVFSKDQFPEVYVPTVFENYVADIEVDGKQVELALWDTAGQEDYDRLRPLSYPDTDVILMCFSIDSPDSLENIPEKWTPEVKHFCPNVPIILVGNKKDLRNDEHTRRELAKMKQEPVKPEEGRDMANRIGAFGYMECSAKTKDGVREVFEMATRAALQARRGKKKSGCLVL
Chain of UniProt P67870 (P67870 whole entry, one chain of several): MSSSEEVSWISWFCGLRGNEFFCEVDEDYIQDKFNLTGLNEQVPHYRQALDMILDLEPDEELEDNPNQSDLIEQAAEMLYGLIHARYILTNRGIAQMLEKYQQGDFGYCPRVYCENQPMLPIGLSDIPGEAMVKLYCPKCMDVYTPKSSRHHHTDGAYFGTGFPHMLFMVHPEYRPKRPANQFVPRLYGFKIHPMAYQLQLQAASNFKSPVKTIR
Chain of UniProt P42285 (P42285 whole entry): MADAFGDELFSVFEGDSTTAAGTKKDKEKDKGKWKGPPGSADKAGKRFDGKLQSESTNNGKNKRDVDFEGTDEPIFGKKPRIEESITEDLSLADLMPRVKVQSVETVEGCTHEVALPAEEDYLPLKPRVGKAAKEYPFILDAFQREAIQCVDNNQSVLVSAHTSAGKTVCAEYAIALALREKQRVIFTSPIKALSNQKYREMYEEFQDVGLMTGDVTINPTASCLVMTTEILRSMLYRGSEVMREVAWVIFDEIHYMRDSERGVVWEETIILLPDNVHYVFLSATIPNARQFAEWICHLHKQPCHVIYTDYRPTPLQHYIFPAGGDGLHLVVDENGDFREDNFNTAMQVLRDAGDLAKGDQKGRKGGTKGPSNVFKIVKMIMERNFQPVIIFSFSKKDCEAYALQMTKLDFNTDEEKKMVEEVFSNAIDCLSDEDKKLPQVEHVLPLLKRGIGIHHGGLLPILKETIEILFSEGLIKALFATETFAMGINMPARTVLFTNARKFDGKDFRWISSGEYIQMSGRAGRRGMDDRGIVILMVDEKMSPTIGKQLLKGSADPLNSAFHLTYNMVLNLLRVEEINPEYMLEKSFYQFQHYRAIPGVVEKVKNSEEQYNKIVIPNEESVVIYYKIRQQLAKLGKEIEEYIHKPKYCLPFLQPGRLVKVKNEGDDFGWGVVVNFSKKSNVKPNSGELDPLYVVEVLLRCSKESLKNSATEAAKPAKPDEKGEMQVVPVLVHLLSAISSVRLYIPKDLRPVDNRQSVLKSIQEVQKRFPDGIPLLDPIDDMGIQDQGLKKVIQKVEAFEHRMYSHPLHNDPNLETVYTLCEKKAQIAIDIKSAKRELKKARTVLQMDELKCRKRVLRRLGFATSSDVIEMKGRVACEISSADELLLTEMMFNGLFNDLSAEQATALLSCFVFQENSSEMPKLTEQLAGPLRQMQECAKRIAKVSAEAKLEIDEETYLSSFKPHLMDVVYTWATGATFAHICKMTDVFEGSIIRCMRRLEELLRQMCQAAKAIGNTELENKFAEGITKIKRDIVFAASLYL
Chain of UniProt P08621 (P08621 whole entry): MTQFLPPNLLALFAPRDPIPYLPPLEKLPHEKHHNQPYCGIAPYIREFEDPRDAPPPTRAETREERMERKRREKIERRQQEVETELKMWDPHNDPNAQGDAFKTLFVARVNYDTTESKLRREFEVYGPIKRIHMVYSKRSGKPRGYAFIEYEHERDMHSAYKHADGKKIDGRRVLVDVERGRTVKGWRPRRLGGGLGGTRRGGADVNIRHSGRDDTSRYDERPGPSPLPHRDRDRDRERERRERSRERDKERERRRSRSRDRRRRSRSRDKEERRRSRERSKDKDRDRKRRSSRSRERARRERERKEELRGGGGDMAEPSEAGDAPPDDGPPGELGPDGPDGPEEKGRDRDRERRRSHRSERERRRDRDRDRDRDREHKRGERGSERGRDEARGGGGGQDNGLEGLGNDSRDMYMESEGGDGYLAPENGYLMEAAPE
Chain of UniProt Q00653 (Q00653 whole entry): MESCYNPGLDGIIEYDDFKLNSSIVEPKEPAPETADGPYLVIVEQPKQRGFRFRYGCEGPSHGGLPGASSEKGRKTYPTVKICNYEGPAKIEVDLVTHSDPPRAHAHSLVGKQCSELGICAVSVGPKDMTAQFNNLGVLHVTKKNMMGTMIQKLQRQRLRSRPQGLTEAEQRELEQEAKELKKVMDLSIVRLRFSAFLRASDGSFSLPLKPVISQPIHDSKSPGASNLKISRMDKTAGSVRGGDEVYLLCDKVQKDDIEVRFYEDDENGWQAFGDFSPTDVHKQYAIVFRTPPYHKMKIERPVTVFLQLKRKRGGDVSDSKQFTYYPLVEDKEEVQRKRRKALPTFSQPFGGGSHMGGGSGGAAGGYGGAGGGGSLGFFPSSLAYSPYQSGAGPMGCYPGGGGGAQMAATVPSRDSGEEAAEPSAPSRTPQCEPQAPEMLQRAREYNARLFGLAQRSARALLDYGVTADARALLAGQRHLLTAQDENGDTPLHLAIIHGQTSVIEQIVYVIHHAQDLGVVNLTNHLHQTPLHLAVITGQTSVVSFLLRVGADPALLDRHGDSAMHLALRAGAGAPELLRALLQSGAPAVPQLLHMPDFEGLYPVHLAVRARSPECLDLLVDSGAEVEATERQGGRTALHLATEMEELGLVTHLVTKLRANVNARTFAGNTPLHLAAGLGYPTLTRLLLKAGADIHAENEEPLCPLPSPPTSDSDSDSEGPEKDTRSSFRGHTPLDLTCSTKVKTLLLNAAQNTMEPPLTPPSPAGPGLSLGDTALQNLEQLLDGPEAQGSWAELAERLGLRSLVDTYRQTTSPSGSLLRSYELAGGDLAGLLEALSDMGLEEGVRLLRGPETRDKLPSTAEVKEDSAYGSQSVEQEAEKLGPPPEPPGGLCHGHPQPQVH
Chain of UniProt P09012 (P09012 whole entry): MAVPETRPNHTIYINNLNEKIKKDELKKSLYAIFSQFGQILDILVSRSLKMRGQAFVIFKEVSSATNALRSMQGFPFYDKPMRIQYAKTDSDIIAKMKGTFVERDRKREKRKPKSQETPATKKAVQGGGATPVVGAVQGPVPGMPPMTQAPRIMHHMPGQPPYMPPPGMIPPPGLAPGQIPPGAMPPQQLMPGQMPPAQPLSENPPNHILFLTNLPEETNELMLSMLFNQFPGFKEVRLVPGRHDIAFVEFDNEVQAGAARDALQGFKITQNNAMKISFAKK
Chain of UniProt P49903 (P49903 whole entry): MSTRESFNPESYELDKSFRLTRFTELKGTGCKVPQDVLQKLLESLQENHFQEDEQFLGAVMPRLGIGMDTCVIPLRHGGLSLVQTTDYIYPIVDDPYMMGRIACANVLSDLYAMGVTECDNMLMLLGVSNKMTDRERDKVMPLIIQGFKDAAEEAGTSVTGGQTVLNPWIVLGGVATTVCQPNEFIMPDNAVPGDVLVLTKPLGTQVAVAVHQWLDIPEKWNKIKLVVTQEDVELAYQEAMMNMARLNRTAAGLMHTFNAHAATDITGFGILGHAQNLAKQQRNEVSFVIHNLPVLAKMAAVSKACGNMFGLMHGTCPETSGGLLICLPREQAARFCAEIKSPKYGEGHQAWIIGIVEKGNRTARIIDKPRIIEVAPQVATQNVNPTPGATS
Chain of UniProt P08134 (P08134 whole entry, one chain of several): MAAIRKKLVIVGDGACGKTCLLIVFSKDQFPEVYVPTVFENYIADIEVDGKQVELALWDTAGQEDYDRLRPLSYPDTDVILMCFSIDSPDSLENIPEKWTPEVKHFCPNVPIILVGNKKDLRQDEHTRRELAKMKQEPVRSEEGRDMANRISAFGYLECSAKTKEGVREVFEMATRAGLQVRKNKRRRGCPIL

Target	NP40-soluble protein abundance (concentration: 1mM)	NP40-soluble protein abundance (concentration: 2mM)	NP40-soluble protein abundance (concentration: 4mM)	NP40-soluble protein abundance (concentration: 6mM)	NP40-soluble protein abundance (concentration: 8mM)	NP40-soluble protein abundance (concentration: 10mM)
UniProt P50750-2|P50750	1.18 ± 0.047	1.26 ± 0.047	1.38 ± 0.018	1.47 ± 0.13	1.64 ± 0.058	1.7 ± 0.1
PPT1 (UniProt P50897)	0.942 ± 0.054	0.92 ± 0.019	0.877 ± 0.034	0.957 ± 0.035	0.903 ± 0.016	0.86 ± 0.039
CRTAP (UniProt O75718)	1.11 ± 0.024	1.14 ± 0.032	1.16 ± 0.024	1.19 ± 0.034	1.19 ± 0.033	1.2 ± 0.052
CDKN2D (UniProt P55273)	0.959 ± 0.065	0.928 ± 0.036	0.953 ± 0.046	0.953 ± 0.019	0.951 ± 0.024	0.872 ± 0.045
ARL3 (UniProt P36405)	0.978 ± 0.0088	0.944 ± 0.057	0.937 ± 0.057	0.926 ± 0.066	0.945 ± 0.037	0.946 ± 0.049
RBM25 (UniProt P49756)	1.21 ± 0.074	1.33 ± 0.12	1.68 ± 0.22	2.25 ± 0.24	2.63 ± 0.34	3.08 ± 0.38
UniProt P08134|Q5JR08	0.974 ± 0.053	0.998 ± 0.031	0.975 ± 0.024	1 ± 0.05	0.957 ± 0.067	0.971 ± 0.027
UniProt Q01082|Q01082-3	0.887 ± 0.029	0.899 ± 0.014	0.928 ± 0.03	1.05 ± 0.037	1.04 ± 0.06	1.07 ± 0.048
EIF2S1 (UniProt P05198)	1.04 ± 0.043	1.05 ± 0.034	1.02 ± 0.027	1.04 ± 0.07	1.06 ± 0.053	1.05 ± 0.051
IDH1 (UniProt O75874)	0.993 ± 0.056	0.988 ± 0.038	0.94 ± 0.052	0.94 ± 0.081	0.957 ± 0.04	0.949 ± 0.027
UniProt Q01196|Q01196-8|Q01196-2	1.07 ± 0.026	1.08 ± 0.024	1.11 ± 0.016	1.17 ± 0.034	1.15 ± 0.028	1.21 ± 0.034
UniProt P67870|Q5SRQ6	0.972 ± 0.024	1 ± 0.021	1.013 ± 0.0063	1.05 ± 0.067	1.07 ± 0.019	1.04 ± 0.017
IARS (UniProt P41252)	1.1 ± 0.14	1 ± 0.072	0.974 ± 0.058	0.905 ± 0.059	1.05 ± 0.035	0.975 ± 0.078
SNRPA (UniProt P09012)	1.01 ± 0.067	0.989 ± 0.09	0.973 ± 0.093	0.984 ± 0.1	0.992 ± 0.032	0.97 ± 0.006
UniProt P26368|P26368-2	1.96 ± 0.078	1.99 ± 0.078	2.01 ± 0.076	2.06 ± 0.032	2.11 ± 0.079	2.09 ± 0.12
UniProt Q03933-2|Q03933	0.912 ± 0.029	1.05 ± 0.065	1.05 ± 0.2	1.09 ± 0.17	1.04 ± 0.048	1.01 ± 0.051
SOAT1 (UniProt P35610)	1.02 ± 0.042	1 ± 0.028	0.999 ± 0.055	0.97 ± 0.029	1.03 ± 0.019	0.971 ± 0.041
POLR3D (UniProt P05423)	0.986 ± 0.095	0.962 ± 0.062	0.949 ± 0.071	0.963 ± 0.12	0.965 ± 0.064	0.963 ± 0.065
UniProt P08621|P08621-2	1.33 ± 0.049	1.42 ± 0.083	1.59 ± 0.078	1.74 ± 0.096	1.88 ± 0.077	1.97 ± 0.14
UniProt P13674|P13674-2	1.01 ± 0.0016	1.01 ± 0.022	0.994 ± 0.027	1.03 ± 0.054	1.01 ± 0.034	1.04 ± 0.045

Target	NP40-soluble protein abundance (concentration: 1mM)	NP40-soluble protein abundance (concentration: 2mM)	NP40-soluble protein abundance (concentration: 4mM)	NP40-soluble protein abundance (concentration: 6mM)	NP40-soluble protein abundance (concentration: 8mM)	NP40-soluble protein abundance (concentration: 10mM)
MTHFD2 (UniProt P13995)	1.02 ± 0.018	1.01 ± 0.02	0.995 ± 0.04	1.01 ± 0.043	1.01 ± 0.032	1 ± 0.026
GALK2 (UniProt Q01415)	0.938 ± 0.068	0.975 ± 0.073	0.985 ± 0.012	0.86 ± 0.12	0.956 ± 0.066	0.968 ± 0.037
CDK6 (UniProt Q00534)	0.984 ± 0.047	0.999 ± 0.051	0.988 ± 0.05	0.955 ± 0.058	0.966 ± 0.041	0.974 ± 0.064
UniProt P49761|P49761-1|P49761-3	1.317 ± 0.008	1.56 ± 0.035	1.54 ± 0.018	1.43 ± 0.13	1.81 ± 0.23	2.065 ± 0.019
UniProt P09471-2	1.04 ± 0.059	0.979 ± 0.043	0.949 ± 0.052	0.975 ± 0.1	0.9637 ± 0.0096	0.969 ± 0.014
ATRN (UniProt O75882)	0.928 ± 0.039	0.947 ± 0.048	0.975 ± 0.015	0.959 ± 0.095	0.896 ± 0.01	0.899 ± 0.057
ARF3 (UniProt P61204)	1.05 ± 0.21	1.01 ± 0.17	1.04 ± 0.13	0.961 ± 0.23	1.05 ± 0.073	0.996 ± 0.08
UniProt P38398|P38398-7|P38398-4|P38398-8	1.02 ± 0.011	1.05 ± 0.071	1.03 ± 0.035	1.03 ± 0.086	1.02 ± 0.081	1.06 ± 0.03
DDX58 (UniProt O95786)	1.06 ± 0.097	1.03 ± 0.063	1 ± 0.05	0.978 ± 0.078	1.03 ± 0.056	1.01 ± 0.055
UniProt P49748|P49748-3	0.997 ± 0.081	0.989 ± 0.064	0.983 ± 0.027	0.934 ± 0.083	0.986 ± 0.015	0.973 ± 0.045
JAK1 (UniProt P23458)	1.21 ± 0.015	1.21 ± 0.022	1.23 ± 0.032	1.16 ± 0.043	1.27 ± 0.047	1.26 ± 0.041
UniProt Q06787-5|Q06787-6|Q06787-8|Q06787|Q06787-3|Q06787-7|Q06787-9|R9WNI0	1.16 ± 0.14	1.27 ± 0.1	1.56 ± 0.17	1.83 ± 0.13	2.14 ± 0.19	2.48 ± 0.15
CTCF (UniProt P49711)	1.02 ± 0.027	0.993 ± 0.036	0.972 ± 0.034	0.895 ± 0.046	0.927 ± 0.032	0.894 ± 0.027
UniProt P62854	0.92 ± 0.095	0.912 ± 0.11	0.911 ± 0.18	0.809 ± 0.13	0.745 ± 0.099	0.843 ± 0.13
UniProt P61201|P61201-2	0.9548 ± 0.0092	0.945 ± 0.031	0.9178 ± 0.005	0.968 ± 0.03	0.912 ± 0.043	0.916 ± 0.026
UniProt O94925|O94925-3	1.02 ± 0.071	0.968 ± 0.035	0.981 ± 0.078	0.944 ± 0.05	0.978 ± 0.061	0.947 ± 0.039
GALT (UniProt P07902)	0.994 ± 0.016	0.972 ± 0.068	0.983 ± 0.053	0.9753 ± 0.0077	0.935 ± 0.029	0.947 ± 0.02
UniProt P25398	0.879 ± 0.058	0.861 ± 0.073	0.813 ± 0.071	0.817 ± 0.087	0.761 ± 0.043	0.779 ± 0.061
TPMT (UniProt P51580)	1 ± 0.084	1 ± 0.077	0.985 ± 0.064	0.954 ± 0.12	0.992 ± 0.057	0.979 ± 0.044
SNAP29 (UniProt O95721)	0.967 ± 0.086	0.943 ± 0.043	0.939 ± 0.055	0.967 ± 0.04	0.939 ± 0.036	0.877 ± 0.046

Target	NP40-soluble protein abundance (concentration: 1mM)	NP40-soluble protein abundance (concentration: 2mM)	NP40-soluble protein abundance (concentration: 4mM)	NP40-soluble protein abundance (concentration: 6mM)	NP40-soluble protein abundance (concentration: 8mM)	NP40-soluble protein abundance (concentration: 10mM)
SPN (UniProt P16150)	0.828 ± 0.17	0.803 ± 0.16	0.812 ± 0.13	0.835 ± 0.14	0.765 ± 0.094	0.71 ± 0.2
UniProt P21675|P21675-12|P21675-2|P21675-3|P21675-4|P21675-5|P21675-6|P21675-7|P21675-9	1.11 ± 0.067	1.11 ± 0.048	1.11 ± 0.066	1.15 ± 0.14	1.2 ± 0.079	1.19 ± 0.091
UniProt P49354|H0YCW1	1.05 ± 0.088	1.01 ± 0.059	1.03 ± 0.053	0.955 ± 0.12	1.04 ± 0.076	0.996 ± 0.062
RFC3 (UniProt P40938)	1.25 ± 0.036	1.3 ± 0.041	1.31 ± 0.041	1.31 ± 0.039	1.35 ± 0.061	1.36 ± 0.046
CST3 (UniProt P01034)	0.964 ± 0.083	0.971 ± 0.063	1 ± 0.11	1.03 ± 0.11	1.05 ± 0.15	1.05 ± 0.14
RHOA (UniProt P61586)	0.996 ± 0.14	1.01 ± 0.078	0.968 ± 0.06	1.09 ± 0.069	0.939 ± 0.023	0.944 ± 0.027
RBM34 (UniProt P42696)	1.16 ± 0.026	1.21 ± 0.059	1.4 ± 0.097	1.57 ± 0.1	1.7 ± 0.18	1.85 ± 0.21
ACSL3 (UniProt O95573)	1.02 ± 0.05	1.05 ± 0.028	1.03 ± 0.036	1 ± 0.11	1.03 ± 0.041	1.01 ± 0.031
UniProt Q02880-2	1.28 ± 0.061	1.36 ± 0.045	1.57 ± 0.067	1.73 ± 0.13	1.99 ± 0.11	2.07 ± 0.057
PSMC2 (UniProt P35998)	0.9515 ± 0.0057	0.914 ± 0.029	0.882 ± 0.016	0.908 ± 0.1	0.899 ± 0.053	0.894 ± 0.047
UniProt P12268|H0Y4R1	1.14 ± 0.2	0.858 ± 0.18	0.957 ± 0.03	0.745 ± 0.14	0.636 ± 0.064	0.587 ± 0.058
GSTM2 (UniProt P28161)	0.96 ± 0.07	0.952 ± 0.054	0.886 ± 0.043	0.889 ± 0.035	0.911 ± 0.058	0.861 ± 0.056
SRM (UniProt P19623)	1.03 ± 0.12	1.01 ± 0.1	1 ± 0.083	0.929 ± 0.12	0.998 ± 0.071	0.997 ± 0.068
UniProt P08243|P08243-2|P08243-3	1.1 ± 0.13	1.1 ± 0.12	1.1 ± 0.11	1.03 ± 0.14	1.15 ± 0.12	1.09 ± 0.097
XPA (UniProt P23025)	0.975 ± 0.021	0.979 ± 0.033	0.965 ± 0.054	1.02 ± 0.027	0.954 ± 0.1	0.968 ± 0.05
DCK (UniProt P27707)	0.955 ± 0.067	0.98 ± 0.052	0.914 ± 0.046	0.935 ± 0.093	0.933 ± 0.03	0.948 ± 0.044
UniProt P42285	1.07 ± 0.07	1.06 ± 0.035	1.09 ± 0.033	1.07 ± 0.031	1.2 ± 0.013	1.21 ± 0.066
IGHMBP2 (UniProt P38935)	1.41 ± 0.11	1.59 ± 0.088	1.84 ± 0.09	2.01 ± 0.13	2.19 ± 0.2	2.4 ± 0.14
UniProt P49903|P49903-2	1 ± 0.039	0.992 ± 0.02	0.962 ± 0.049	0.979 ± 0.068	0.966 ± 0.052	0.96 ± 0.042
UniProt Q00653|Q00653-4	1.006 ± 0.0072	0.99 ± 0.026	0.971 ± 0.025	0.995 ± 0.022	0.965 ± 0.021	0.973 ± 0.012
